Source: PubChem
MOR-DOR inv ag = inverse agonist of human OPRM1-OPRD1 heterodimerization; P35372+P41143; cell-based MOR-DOR heterodimer luminescence, inverse agonism; inhibition, % at 9.3 µM; 340,000 tested, 0.21% active; AID 504357; in the data active means inhibition above about 22%, passing the limit was not always enough;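 further: 0% = cells with DMSO and 100% = wells without cells with DMSO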
HTR5A inv ctr = inverse agonist of human HTR5A in OPRM1-OPRD1 counter-screen. P47898. HTR5A cell line, luminescence, inverse agonism. inhibition, % at 9.3 µM. 340,000 tested, 0.083% active; in the data active means inhibition mostly above about 23%, no sharp cut-off; inactive means mostly below about 18%;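 further: 0% = cells with DMSO and 100% = no-cell wells with DMSO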
m5-HT2A agonist = mouse HTR2A agonism via beta-arrestin recruitment | 360,000 tested, 0.66% active | AID 624169 | CHO-K1 mHTR2A beta-arrestin complementation, luminescence; percent of 30 µM serotonin response | activation, % at 7.6 µM;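 active means activation above a run cutoff, the mean activation of all tested compounds plus 3 SD, cut at about 14% in these data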;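 further: 0% = plate median of compound wells and 100% = 30 µM serotonin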
HTR5A ag = counter-screen for OPRM1-OPRD1 agonists: human HTR5A agonism | P47898 | HTR5A agonist assay, luminescence, cell-based | activation, % at 9.3 µM | 340,000 tested, 0.61% active; in the data active means activation mostly above about 9.5%, no sharp cut-off; inactive means mostly below about 7.6%;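 further: 0% = cells with vehicle only and 100% = reference agonist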
MOR-DOR ag = OPRM1-OPRD1 heterodimerization agonism. P35372+P41143. cells, luminescence. activation, % at 9.3 µM. 340,000 tested, 0.3% active; in the data active means activation above about 18%;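 further: 0% = vehicle-treated cells and 100% = reference agonist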
HGIII-sPLA2 inh = Blocks human group III sPLA2 activity; Q9NZ20; QFRET BODIPY PC-A2 liposome hydrolysis, fluorescence; inhibition, % at 12.2 µM; 370,000 tested, 0.56% active; AID 743126;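 active means inhibition above mean plus 3 SD of compounds lying within the high and low control bounds, cut at about 19% in these data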;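 further: 0% = median of test compound wells and 100% = no enzyme DMSO wells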
Target sequence (Q9NZ20 whole entry, looked up): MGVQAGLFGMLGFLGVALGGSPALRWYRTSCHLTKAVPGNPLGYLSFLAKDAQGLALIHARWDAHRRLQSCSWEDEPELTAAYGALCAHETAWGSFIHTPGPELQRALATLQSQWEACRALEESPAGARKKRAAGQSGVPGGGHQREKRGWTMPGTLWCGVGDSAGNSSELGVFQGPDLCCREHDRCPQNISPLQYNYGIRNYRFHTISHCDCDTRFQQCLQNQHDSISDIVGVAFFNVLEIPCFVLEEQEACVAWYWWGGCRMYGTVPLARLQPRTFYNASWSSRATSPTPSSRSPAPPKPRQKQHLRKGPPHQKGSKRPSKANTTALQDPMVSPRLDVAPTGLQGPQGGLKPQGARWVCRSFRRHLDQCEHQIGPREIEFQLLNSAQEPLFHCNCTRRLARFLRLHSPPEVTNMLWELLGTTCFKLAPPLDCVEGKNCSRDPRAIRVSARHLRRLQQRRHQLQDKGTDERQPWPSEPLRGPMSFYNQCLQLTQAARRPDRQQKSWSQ
hGIII sPLA2 conf = human GIII-sPLA2 inhibition, confirmation. shares compounds with HGIII-sPLA2 inh. AID 743280. recombinant hGIII-sPLA2, BODIPY PC-A2 QFRET fluorescence. inhibition, % at 12.2 µM. 2,000 tested, 34% active;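 active means mean inhibition across triplicates above the hit cutoff set in the earlier primary screen, cut at about 19% in these data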;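 further: 0% = enzyme with DMSO and 100% = DMSO wells lacking enzyme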
BODIPY interf = counter-screen for HGIII-sPLA2 inhibitors: 535nm fluorescence interference | shares compounds with HGIII-sPLA2 inh | BODIPY FL product fluorescence interference, QFRET | inhibition, % at 12.2 µM | 2,000 tested, 8.5% active | AID 743282;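 active means average inhibition above the solvent-only control mean plus 3 SD, cut at about 6% in these data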;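 further: 0% = DMSO with substrate plus product and 100% = DMSO with substrate alone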
BODIPY interf DR = interferes with 535nm fluorescence in dose response counter-screen | shares compounds with HGIII-sPLA2 inh | BODIPY FL product fluorescence interference, cell-free | IC50, µM | 240 tested, under 10 active | AID 743455;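 active means IC50 at or below 10 µM; inactive means IC50 above 10 µM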
An asterisk follows results filed as active. This is a sample that favours compounds with a hit; in the whole collection about 2.2% have one here.

For CC(c1ccccc1)n1c(-c2ccccc2F)n[nH]c1=S (stereo not given) the results were MOR-DOR inv ag 9.0, HTR5A inv ctr -17.5, m5-HT2A agonist 6.0, HTR5A ag 4.5, MOR-DOR ag -1.8, HGIII-sPLA2 inh 24.0*, hGIII sPLA2 conf 8.1 and BODIPY interf -0.9.
For COc1ccc(CC(=O)NNC(=O)c2cnccn2)cc1 the results were MOR-DOR inv ag 2.6, HTR5A inv ctr 1.7, m5-HT2A agonist 0.4, HTR5A ag 1.9, MOR-DOR ag -0.4, HGIII-sPLA2 inh 19.6*, hGIII sPLA2 conf 7.5 and BODIPY interf -6.7.
`CC(=O)Nc1ccc(NC2=C/C(=N/S(=O)(=O)c3cccs3)c3ccccc3C2=O)cc1` gave m5-HT2A agonist 1.4 and HGIII-sPLA2 inh -6.6.
`CCCOc1ccc(/C=N/NC(=S)Nc2ccccc2[N+](=O)[O-])c(O)c1` gave HGIII-sPLA2 inh 37.1*, hGIII sPLA2 conf 55.8* and BODIPY interf 12.1*.
COC(=O)[C@]12C[C@H](CC(=O)N3CCC(c4ccccc4)CC3)C(=O)N(CCc3ccc(OC)c(OC)c3)C1=C[C@H](COCc1ccccc1)O[C@@H]2C was read as HGIII-sPLA2 inh -8.7.
Screening Cc1ccc2c(c1)C(=O)C(=O)N2CCCOc1ccccc1C returned MOR-DOR inv ag 19.5, HTR5A inv ctr -13.3, m5-HT2A agonist 1.0, HTR5A ag 4.0, MOR-DOR ag -3.9 and HGIII-sPLA2 inh 14.6.
For CCOc1ccccc1NC(=O)C(OC(=O)c1ccccc1)c1ccccc1 (stereo not given) the results were MOR-DOR inv ag -31.6, HTR5A inv ctr -13.1, m5-HT2A agonist -3.0, HTR5A ag -0.1, MOR-DOR ag 6.0 and HGIII-sPLA2 inh -7.7.
Screening Cn1c2ccc(F)cc2c2ncn(CC3CCCO3)c(=O)c21 (stereo not given) returned MOR-DOR inv ag 15.5, HTR5A inv ctr 5.8, m5-HT2A agonist -0.1, HTR5A ag -2.2, MOR-DOR ag -3.1, HGIII-sPLA2 inh 20.7*, hGIII sPLA2 conf -0.6 and BODIPY interf -5.1.
For COc1ccc(C(=O)NC(=S)NNC(=O)c2ccccc2C)cc1 the results were MOR-DOR inv ag 24.4, HTR5A inv ctr -25.4, m5-HT2A agonist -10.5, HTR5A ag 4.8, MOR-DOR ag -4.6, HGIII-sPLA2 inh 24.8*, hGIII sPLA2 conf 29.1* and BODIPY interf -1.5.
Screening C[C@H]1[C@@H](NC(=O)c2cccc(N(C)C)c2)CC[C@@]23CCCN2C(=O)CCC[C@@H]13 returned HGIII-sPLA2 inh -2.1.
For CCc1ccccc1CNC(=O)C1CCC(CNS(=O)(=O)c2cccc3cccnc23)CC1 (stereo not given) the results were HGIII-sPLA2 inh -4.0.
Cc1noc(C)c1S(=O)(=O)N1CCCc2nc(-c3ccc(F)cc3)ccc21 was read as HGIII-sPLA2 inh -2.8.
`CN(C(=O)[C@@H](C1CC1)[C@@H](O)c1ccc2ccccc2c1)c1ccccc1` gave HGIII-sPLA2 inh 0.4.
Screening CC(C)(C)c1csc(NNC(=O)c2ccc(Cl)cc2)n1 returned m5-HT2A agonist 7.1, HGIII-sPLA2 inh 33.9*, hGIII sPLA2 conf 44.5*, BODIPY interf 4.3 and BODIPY interf DR >122.
Screening COc1ccc(OC)c(NC(=O)Nc2nc(C(N)CCc3ccccc3)cs2)c1 (stereo not given) returned m5-HT2A agonist -10.5, HGIII-sPLA2 inh 22.7*, hGIII sPLA2 conf 13.1 and BODIPY interf -14.1.
For CC(=O)c1ccc(NC(=O)CN2CCOCC2)cc1 the results were MOR-DOR inv ag 5.5, HTR5A inv ctr 5.0, m5-HT2A agonist -4.7, HTR5A ag -1.3, MOR-DOR ag -1.2 and HGIII-sPLA2 inh -2.2.
Screening CCCS(=O)(=O)c1c(S(=O)(=O)CCC)c2cnccn2c1C(=O)c1ccc(F)cc1 returned MOR-DOR inv ag 1.8, HTR5A inv ctr -6.2, m5-HT2A agonist -0.5, HTR5A ag 2.7, MOR-DOR ag -0.3, HGIII-sPLA2 inh 19.3*, hGIII sPLA2 conf 2.9 and BODIPY interf -9.9.
Screening c1ccc2c(c1)ncn2-c1ncnc2sc3c(c12)CCCC3 returned MOR-DOR inv ag 6.9, HTR5A inv ctr -5.1, m5-HT2A agonist -0.2, HTR5A ag 4.2, MOR-DOR ag -1.3 and HGIII-sPLA2 inh -2.6.
For O=C(Nc1ccccc1C(=O)O)c1ccc(Br)o1 the results were MOR-DOR inv ag 4.1, HTR5A inv ctr 10.5, m5-HT2A agonist 2.5, HTR5A ag 9.1, MOR-DOR ag -0.7 and HGIII-sPLA2 inh 1.2.
For O=C(/C=C/c1cccs1)NC(=S)NNC(=O)c1ccccc1O the results were MOR-DOR inv ag 19.2, HTR5A inv ctr 3.4, m5-HT2A agonist 2.7, HTR5A ag -1.2, MOR-DOR ag -3.6, HGIII-sPLA2 inh 42.2*, hGIII sPLA2 conf 32.2*, BODIPY interf 2.8 and BODIPY interf DR >122.
O=C(Nc1nc(-c2ccccc2)c(-c2ccccc2)s1)c1ccc(S(=O)(=O)N2CCCCC2)cc1 was read as MOR-DOR inv ag 8.8, HTR5A inv ctr 31.0, m5-HT2A agonist 0.0, HTR5A ag 4.3, MOR-DOR ag -1.7, HGIII-sPLA2 inh 23.0*, hGIII sPLA2 conf -7.8 and BODIPY interf 2.5.
`CC1CN(C(=O)C2CC2)C(C)CN1C(=O)C1CC1` (stereo not given) gave MOR-DOR inv ag 24.6, HTR5A inv ctr 6.1, m5-HT2A agonist 3.0, HTR5A ag 3.1, MOR-DOR ag -4.9, HGIII-sPLA2 inh 25.0*, hGIII sPLA2 conf -6.8 and BODIPY interf -1.0.
For S=c1[nH]c2cc(Cl)ccc2s1 the results were MOR-DOR inv ag -5.9, HTR5A inv ctr 4.8, m5-HT2A agonist 1.1, HTR5A ag -2.1, MOR-DOR ag 1.0, HGIII-sPLA2 inh 23.8*, hGIII sPLA2 conf 20.9* and BODIPY interf 0.6.
For COc1ccccc1N1CCN(N=Cc2ccccc2Br)CC1 the results were HGIII-sPLA2 inh 19.4*, hGIII sPLA2 conf 6.8 and BODIPY interf -8.8.
Nc1[nH]n(-c2ccccc2)c(=O)c1N=Nc1ccc2c(c1)OCO2 was read as MOR-DOR inv ag 14.5, HTR5A inv ctr -7.5, m5-HT2A agonist -1.4, HTR5A ag 8.1, MOR-DOR ag -2.9, HGIII-sPLA2 inh 20.8*, hGIII sPLA2 conf 27.3* and BODIPY interf 5.7.
Screening C=CCOc1cccc(/C=C2\C(=O)N(Cc3ccc(C)cc3)C(C)=C2C(=O)OC)c1 returned MOR-DOR inv ag -1.3, HTR5A inv ctr 0.9, m5-HT2A agonist 2.1, HTR5A ag 3.5, MOR-DOR ag 0.3 and HGIII-sPLA2 inh -21.3.
